# Source: PubChem BioAssay (National Center for Advancing Translational Sciences (NCATS))
# Only some compounds are listed: those with a hit (about 2.4% of all), similar ones and a draw of the others.
# D2 antagonist – antagonists of human D2 dopamine receptor; P14416; HEK293 TREx D2 cells, calcium flux, dopamine EC80; inhibition, % at 10 µM; actives 2% (n = 340,000); AID 485344; in the data active = inhibition above about 30%; inactive = below that, where a call was filed
# Target sequence (P14416 whole entry, looked up): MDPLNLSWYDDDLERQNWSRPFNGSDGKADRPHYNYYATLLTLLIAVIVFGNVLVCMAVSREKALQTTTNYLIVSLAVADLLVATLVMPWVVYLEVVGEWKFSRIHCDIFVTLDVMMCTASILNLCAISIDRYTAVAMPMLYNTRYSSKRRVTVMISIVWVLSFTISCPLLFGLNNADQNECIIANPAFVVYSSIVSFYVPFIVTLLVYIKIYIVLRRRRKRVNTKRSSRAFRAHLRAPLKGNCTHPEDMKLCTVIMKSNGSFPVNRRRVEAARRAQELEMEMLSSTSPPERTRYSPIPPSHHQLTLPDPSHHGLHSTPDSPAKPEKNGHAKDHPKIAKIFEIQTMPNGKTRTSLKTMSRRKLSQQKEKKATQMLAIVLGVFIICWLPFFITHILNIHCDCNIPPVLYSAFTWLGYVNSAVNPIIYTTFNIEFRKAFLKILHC
#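 Compounds are added to dye-loaded, induced HEK293 T-REx cells coupled to calcium release via D2; after a 3 min kinetic read an EC80 dopamine stimulus is given and fluorescence is recorded for 3 more min.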
# D2 PAM-1 – positively modulates the human D2 dopamine receptor allosterically; HEK293 T-REx D2, calcium flux, EC20 dopamine potentiation; potentiation, % at 10 µM; actives 0.34% (n = 340,000); AID 485347;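 active = potentiation over 3 SD above the plate norm, cut at about 30% in these data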
#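 Calcium flux readout, no-wash dye, 1 read/s. Inducible HEK293 Trex D2 line, overnight 30 C. Compound alone 180 s (agonist flags), then EC20 dopamine, another 180 s to score potentiation.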
# D2 ag-1 – agonists of human D2 dopamine receptor; P14416; HEK293 T-REx D2 cells, calcium flux agonist mode; activation, % at 2 µM; actives 0.53% (n = 340,000); AID 485358;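 active = activation over 3 SD above normal in the single-dose calcium agonist read, cut at about 30% in these data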
#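 In this primary screen, compounds producing a positive calcium signal within 180 s of addition to tetracycline-induced, force-coupled HEK293 Trex D2 cells are flagged; cells are dye-loaded with a no-wash calcium kit beforehand.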
# D2 ag-2 – agonists of human D2 dopamine receptor (beta-arrestin) | P14416 | DiscoveRx PathHunter D2 beta-arrestin, luminescence, 90 min; 100% = 57 uM dopamine signal | activation, % (concentration not given with the values) | actives 0.084% (n = 360,000) | AID 624465; in the data active = activation above about 40%; inconclusive = between about 15% and that limit
#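 Agonist mode: compounds alone added to overnight-plated D2 PathHunter cells for 90 min at 37 C, with 57 uM final dopamine (EC100) defining full response. Beta-arrestin recruitment detected by chemiluminescent reagent, read after 1 h at ambient temperature.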
# D2 PAM-2 – positive allosteric modulators of human D2 dopamine receptor. P14416. DiscoveRx D2 beta-arrestin cells, luminescence, 90 min; 100% = 57 uM dopamine signal. potentiation, % (concentration not given with the values). actives 0.23% (n = 360,000); in the data active = potentiation above about 50%; inconclusive = mostly about 30% to 49%
#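 D2 cells co-treated with compound plus 50 nM dopamine (EC20) for 90 min at 37 deg C to detect potentiation. Beta-arrestin recruitment was read as enzyme-fragment luminescence after 1 h at ambient temperature. Full response was set by 57 uM dopamine.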
# Hits are given with their value; n = inactive; u = inconclusive; x = no result given.
SMILES,D2 antagonist,D2 PAM-1,D2 ag-1,D2 ag-2,D2 PAM-2
O=S(=O)(Nc1ncn[nH]1)c1ccc2ccccc2c1,n,n,n,n,n
CCCSc1nnc2n(Cc3ccccc3)c(=O)c3c4c(sc3n12)CCC4,x,n,x,x,x
Cc1ccc(S(=O)(=O)N2CCN(C(=O)COC(=O)/C=C/c3ccc(F)cc3)CC2)c(C)c1,n,n,n,n,n
COc1ccc(CCNC(=O)CCC(=O)c2cccs2)cc1OC,43.9,n,n,n,n
COc1ccc(Cn2c(C)nc3c(c2=O)c2nc4ccccc4nc2n3Cc2ccco2)cc1,x,x,x,n,n
CCN1CCN(C2=C(NS(=O)(=O)c3ccc(NC(C)=O)cc3)C(=O)c3ccccc3C2=O)CC1,n,n,n,n,n
Cc1ccccc1-c1cc(C(=O)N/N=C/c2cccnc2)c2ccccc2n1,33,n,n,n,n
Cc1ccccc1NC1=C(C(=O)c2ccccc2)N(C)S(=O)(=O)c2ccccc21,n,n,n,n,n
O=C(Nc1cccc(Cl)c1)NC1CCN(C2CCCCC2)C1 (configuration not stated),85,n,n,n,n
CN1CCN(CC(O)COc2ccccc2)CC1 (configuration not stated),32.5,n,n,n,n
Fc1cccc(Cc2noc(CN3CCOCC3)n2)c1,n,n,n,n,n
COc1ccc(C(=O)Nc2ccc(C(F)(F)F)n(C)c2=O)cc1,n,n,n,n,n
COC(=O)CCC(=O)OC1(C)C(=O)C=C2C=C(C3CC3)N(Cc3ccc4c(c3)OCO4)C=C2C1=O (configuration not stated),n,n,n,n,72.6
Cc1cc(OCC(=O)NCCN2CCOCC2)c2c(C)c(C)c(=O)oc2c1,n,33,n,n,n
O=C(N1CCOCC1)N1CCN(Cc2ccccc2)CC1,n,n,n,n,n
CCC(=O)N1CCc2cc(S(=O)(=O)NCCC(=O)Nc3ccc(OC)c(OC)c3)ccc21,x,n,n,x,x
CCOC(=O)C1CCCN(CC(=O)Nc2c(C(=O)OC)[nH]c3ccccc23)C1 (configuration not stated),x,x,x,n,n
O=C(O)c1cccnc1Nc1cccc(C(F)(F)F)c1,56,n,n,n,n
FC(F)(F)c1cccc(N2CCN(Cc3ccoc3)CC2)c1,102.5,n,n,n,n
CCCCC(=O)N1CCN(c2ccc(OC)cc2[N+](=O)[O-])CC1,30,n,n,n,n
CCOc1ccc(OCC)c2sc(C)nc12,n,37,n,n,n
CCN(CC)S(=O)(=O)c1ccc(O)c(C(=O)OCC(=O)N2CCCc3ccccc32)c1,x,x,x,n,n
CCOC(=O)c1ccc2c(c1)N(CC(=O)N(C)c1ccccc1)C(=O)c1ccccc1S2,x,n,x,x,x
CCC(C)NS(=O)(=O)c1ccc(OCC(=O)NCC2CCCO2)cc1 (configuration not stated),n,34.1,n,n,n
O=C1N=c2ccccc2=C1c1sc(=S)n(CC2CCCO2)c1O (configuration not stated),n,n,n,n,107.6
SMILES,D2 antagonist,D2 PAM-1,D2 ag-1,D2 ag-2,D2 PAM-2
CSc1cccc(NC(=O)/C=C/c2ccc(Cl)cc2)c1,70,n,n,n,n
Cc1ccc(NC(=O)c2cc([N+](=O)[O-])ccc2NCc2cccnc2)cc1,33.3,n,n,n,n
Cc1oc(-c2cccs2)nc1CN1CCC(CO)(CCOc2ccccc2)CC1,54,n,n,n,n
Cc1ccc(-n2nc(C)c3c(C(=O)NCc4ccccc4)cc(C4CC4)nc32)cc1,x,n,n,x,x
O=S(=O)(NCCc1nnc2ccc(SCc3cccnc3)nn12)c1ccccc1,n,32,n,n,n
O=C(CCN1CCN(S(=O)(=O)c2ccc(F)cc2)CC1)Nc1ccccc1F,n,n,n,n,n
CCc1ccc(C(=O)NNC(=O)Cn2c(=O)cnc3ccccc32)cc1,n,n,n,n,n
CC1(c2ccc3noc(-c4ccc(F)cc4)c3c2)OCCO1,n,n,n,u,60
Cn1c(SCC(=O)N2CCN(c3ccccc3)CC2)nnc1-c1ccco1,n,n,n,n,n
Cc1cc(OCC(=O)NC2CCN(Cc3ccccc3)CC2)c2c(C)cc(=O)oc2c1,54,n,n,n,n
COC(=O)C1(C(F)(F)F)N=C(C(F)(F)F)Nc2ccc(Cl)cc21 (configuration not stated),x,x,x,n,n
